This is an account of results in publication PMC5540273 (PLoS ONE, 2017).

The structures appear in SMILES notation.
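Further: KINOMEscan kinase panel screen.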

The assay relates to RIPK2. The following applies: concentration: 1 μM,replicates: in singlicate; n = 1.
Turning to `Cn1ccc2ncnc(Oc3ccc(NC(=O)Nc4ccnc(C(F)(F)F)c4)c(Cl)c3)c21`, the “%Inh” value was 0%.
In the case of `Cc1ccc(CC(=O)N2CCc3cc(-c4cn(C)c5ncnc(N)c45)ccc32)cc1` [GSK2634758] it was 76%; in that of `CS(=O)(=O)c1cccc(CNc2nc(Nc3ccc4c(c3)[C@@H]3C[C@@H]4CNC3=O)ncc2C(F)(F)F)c1`, 0%.
Next, `CNC(=O)c1ccccc1Nc1nc(Nc2cccc(CS(C)(=O)=O)c2)ncc1C.O=CO` [GSK1520489]: 30%.
In the case of `Cn1ccc2ncnc(Oc3ccc(NC(=O)Nc4cccc(C(F)(F)F)c4)c(Cl)c3)c21` it was 43%; in that of `CN1CCN(CCNc2nc3cc(Oc4ccc(NC(=O)Nc5cc(C(F)(F)F)ccc5F)cc4)ccc3[nH]2)CC1.Cl.Cl` [GW768504], 1%; in that of `O=C(NCC1CC1)c1ccc(-c2cc(C(=O)NC3CC3)ccc2F)cc1` [GW810445], 0%.
Turning to `N#Cc1cccc(C(=O)NC2CCN(c3ccnc(Nc4ccc(F)cc4)n3)C2)c1` (stereo not shown) [GSK1379708], the “%Inh” value was 0%.
Consider `FC(F)(F)c1cc(Br)cc(Nc2nccc(-c3cnn4ncccc34)n2)c1` [GW810578], for which the “%Inh” value turned out to be 69%.
In the case of `Cc1ccn2nc(-c3ccc(F)cc3)c(-c3ccncc3)c2c1.Cl` [GW457859] it was 41%; in that of `C[C@@H](Oc1cc(-n2cnc3cc(-c4cnn(C)c4)ccc32)sc1C(N)=O)c1ccccc1Cl` [GSK580432], 10%.
In the case of `Cn1ccc2ncnc(Oc3ccc(NC(=O)Nc4cncc(C(F)(F)F)c4)c(Cl)c3)c21` it was 9%; in that of `CS(=O)(=O)Nc1ccc(-c2ccnc3[nH]ccc23)cc1` [GSK993273], 18%.
Next, `O=C(Nc1n[nH]c2cc(-c3ccco3)ccc12)C1CC1` [SB-737447]: 0%.
As to `OCCn1cc(-c2cnc3nnn(Cc4ccc5ncccc5c4)c3n2)cn1`, the “%Inh” value was determined as 0%.
`Cc1ccc(Nc2ccnc(Nc3ccc4c(c3)CS(=O)(=O)C4)n2)cc1O.Cl` [GW579362]: the “%Inh” value is on record as 93.6%.
In the case of `Cn1ccc2ncnc(Oc3ccc(NC(=O)Nc4cccc(C(F)(F)F)c4)c(F)c3)c21`, the “%Inh” value is 52%.
Turning to `CCOC(=O)N1CCC(n2cnc(-c3ccc(F)cc3)c2-c2ccnc(N)n2)CC1` [SB-219952], the “%Inh” value is reported as 34%.
Regarding `CCn1c(-c2nonc2N)nc2cncc(Br)c21` [SB-738004], the “%Inh” value stood at 11%.
In the case of `Cl.c1ccc(Oc2ccc(Nc3ccnc4cc(-c5ccc(CN6CCNCC6)o5)ccc34)cc2)nc1` [GW567142] it was 95.5%.
Next, `COc1cccc(C2=C(Nc3cccc(Cl)c3)C(=O)NC2=O)c1` [SB-341556]: 0%; `CS(=O)c1ccc(-c2coc3ccc(-c4n[nH]c(=O)o4)cc23)cc1` (stereo not shown): 0%.
Next, `COC(=O)Nc1nc2cc(Oc3ccc(NC(=O)Nc4cc(C(F)(F)F)ccc4Cl)cc3)ccc2[nH]1.Cl` [GW697465]: 43%; `Cn1cc(-c2cccc3c(N)c(C(N)=O)nnc23)cn1`: 3%.
On to `C[C@@H]1CCN(C(=O)N2CCCC2)C[C@@H]1N(C)c1ncnc2[nH]ccc12`, for which the “%Inh” value is recorded as 0%.
Regarding `Cc1ccc2c(-c3ccnc(Nc4ccc(C(F)(F)F)cc4)n3)cnn2n1` [GW819776], the “%Inh” value is 17%.
With `C[C@@H](Oc1cc(-n2cnc3cc(-c4ccncc4)ccc32)sc1C(N)=O)c1ccccc1Cl` [GSK479719], the “%Inh” value turned out to be 17%.
`CCNCC(Cc1ccccc1)NC(=O)c1cc(Br)c(-c2ccnc3[nH]ccc23)s1.Cl.Cl` (stereo not shown) [GSK1383280]: the “%Inh” value was determined as 0%.
Next, `Cc1nnc(-c2ccc3occ(-c4ccc(S(C)=O)cc4)c3n2)o1` (stereo not shown): 0%; `COc1cc2nccc(Nc3ccc(Oc4ccccc4)cc3)c2cc1OC.Cl` [GI261656]: 98.3%; `COc1cccc(OC)c1C(=O)Nc1cccc(-c2nn3ccccc3c2-c2ccnc(Nc3cccc(F)c3)n2)c1` [GSK361065]: 38%.
As for `COc1cc(Nc2nccc(N3CCC(NC(=O)c4cccc(C#N)c4)C3)n2)cc(OC)c1OC` (stereo not shown) [GSK1379751], the “%Inh” value came to 25%.
As to `O=C(Nc1cccc(C(F)(F)F)c1)c1cccc(Oc2ccc3nccn3n2)c1`, the “%Inh” value came out at 0%.
Next, `CC(C)c1nc(-c2cccc(NS(=O)(=O)c3ccccc3)c2)c(-c2ccnc(Nc3ccc4c(c3)CN(C)CC4)n2)s1` [GSK1649598]: 98.7%; `CN1CCN(CCCNc2nccc(-c3c(-c4ccc(F)cc4)nn4cc(C(N)=O)ccc34)n2)CC1` [GW622475]: 85%; `CC(=O)c1c(-c2ccncc2)[nH]c(-c2ccncc2)c1C` [GW493036]: 14%.
In the case of `COC(=O)c1cccc(NC(=O)NC2CCN(c3ccnc(NCc4ccc(F)cc4)n3)CC2)c1` [GSK1379860] it was 0%.
